Source: PubChem (National Center for Advancing Translational Sciences (NCATS))
Sampled rows, rich in hits. Any-hit rate of the full collection: about 3.6%.
PLK1 PBD inh: qHTS for Inhibitors of PLK1-PDB (polo-like kinase 1 - polo-box domain): Primary Screen; Serine/threonine-protein kinase PLK1 (Homo sapiens), P53350; Plk1 PBD binding of FITC phosphopeptide, fluorescence polarization; Potency, µM, without a hit: max response, negative = inhibition, usual class: inhibitors; actives 2.8% (n = 360,000); AID 720504, 2013; further: potency means the concentration at half of the fitted maximal effect; series mostly up to about 57 µM; on the % scale 0 is the no-effect control and ±100 the full control effect; nearly all actives have a fitted effect of over 65% in size
VDR inhibitor: Inhibitors of the vitamin D receptor (VDR): qHTS; Vitamin D3 receptor (Homo sapiens), P11473; VDR-SRC2-3 peptide fluorescence polarization, 2 h; Potency, µM, inactives show max response, negative = inhibition, usual class: inhibitors; actives 0.93% (n = 400,000); AID 504847, 2011; further: potency means the concentration at half of the fitted maximal effect; on the % scale 0 is the no-effect control and ±100 the full control effect
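Fluorescence polarization assay measuring small-molecule disruption of VDR binding to the coregulator peptide SRC2-3. Compounds were pin-transferred (23 nl) into the reagent mix and incubated 2 h at room temperature before reading.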
KAT2A inh: qHTS Assay for Inhibitors of GCN5L2. actives 0.21% (n = 390,000). Histone acetyltransferase KAT2A (Homo sapiens), Q92830. GCN5L2 HAT assay, ThioGlo1 CoA-SH fluorescence. Potency, µM (highest dose often 58.9 µM), for inactives: at the top dose activity change, negative = inhibition, hits mostly inhibitors; further: potency means the concentration at half of the fitted maximal effect; on the % scale 0 is the no-effect control and ±100 the full control effect
Target sequence (Q92830 whole entry, looked up): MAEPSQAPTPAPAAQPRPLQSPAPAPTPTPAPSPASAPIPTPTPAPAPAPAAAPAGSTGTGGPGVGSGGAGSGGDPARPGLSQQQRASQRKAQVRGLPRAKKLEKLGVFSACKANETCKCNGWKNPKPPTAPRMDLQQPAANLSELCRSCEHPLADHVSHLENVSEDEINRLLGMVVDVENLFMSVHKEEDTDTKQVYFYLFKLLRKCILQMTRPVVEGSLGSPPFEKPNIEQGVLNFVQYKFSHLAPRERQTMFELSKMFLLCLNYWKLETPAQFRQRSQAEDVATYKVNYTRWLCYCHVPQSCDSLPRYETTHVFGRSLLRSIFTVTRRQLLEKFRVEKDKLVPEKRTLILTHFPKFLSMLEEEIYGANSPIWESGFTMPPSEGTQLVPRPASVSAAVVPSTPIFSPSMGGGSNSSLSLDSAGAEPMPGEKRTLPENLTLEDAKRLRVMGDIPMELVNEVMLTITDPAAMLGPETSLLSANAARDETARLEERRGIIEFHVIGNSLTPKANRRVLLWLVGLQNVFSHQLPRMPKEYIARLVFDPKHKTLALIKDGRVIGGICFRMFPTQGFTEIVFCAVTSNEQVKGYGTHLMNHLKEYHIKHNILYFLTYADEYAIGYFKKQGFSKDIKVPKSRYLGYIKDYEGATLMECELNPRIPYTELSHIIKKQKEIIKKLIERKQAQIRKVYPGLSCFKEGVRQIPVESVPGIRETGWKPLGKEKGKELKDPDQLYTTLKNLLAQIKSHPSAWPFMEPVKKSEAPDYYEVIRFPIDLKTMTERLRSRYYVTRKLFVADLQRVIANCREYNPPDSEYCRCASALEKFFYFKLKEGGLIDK
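qHTS, 1536-well. 20nM enzyme, pH 7.5 HEPES/EDTA/Tween-20 buffer; 15 min compound preinc., RT. Start: 75uM H3(1-25), 70uM AcCoA, 50uM ThioGlo1. Read Ex340/Em540 at t=0 (autofluorescence flag) and t=20 min.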
Rango complex inh: qHTS Assay for Inhibitors of Rango (Ran-regulated importin-beta cargo) - Importin beta complex formation | Importin subunit beta-1 (Homo sapiens), Q14974 | Rango CFP/YFP FRET sensor + importin beta, 45 min | Potency, µM (doses to about 92.2 µM), for the others: at the top dose inhibition of complex formation | actives 0.031% (n = 340,000) | AID 540263, 2011; calls by dose curve;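 further: potency means the concentration at half of the fitted maximal effect; 0% = DMSO wells and 100% = buffer wells lacking importin beta; nearly all actives have a fitted effect of over 15% in size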
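FRET biosensor Rango (snurportin 1 IBB between N-terminal EYFP and C-terminal Cerulean), 50 nM in PBS/1 mM DTT/0.02% Tween-20/0.1% BSA, preincubated 5 min RT with compound; 0.125 microM importin beta added, 45 min RT, CFP/YFP FRET ratio read.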
Rango dissoc inh: qHTS Assay for Inhibitors of RanGTP induced Rango (Ran-regulated importin-beta cargo) - Importin beta complex dissociation. Snurportin-1 (Homo sapiens) + GTP-binding nuclear protein Ran (Homo sapiens) + Importin …. Biochemical FRET Rango-importin beta, RanGTP-induced dissociation. Potency, µM (top dose mostly 46.1 µM), for inactives: top-dose activity change, negative = inhibition. actives 0.071% (n = 340,000); calls by dose curve; further: potency means the concentration at half of the fitted maximal effect; % of control where 0% means no effect; nearly all actives have a fitted effect of over 45% in size
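Rango FRET biosensor (snurportin-1 IBB flanked by N-terminal EYFP and C-terminal CFP10) at 0.1 uM, with 0.25 uM importin beta in PBS, 1mM DTT, 0.02% Tween-20, 0.1% BSA. 0.6 uM Ran, 2mM GTP and 0.2 uM RCC1 were then added for 45 min at room temperature. Inhibition read as loss of FRET rise.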
PI5P4Ka inh: qHTS for Inhibitors of phosphatidylinositol 5-phosphate 4-kinase (PI5P4K). PI5P4Kalpha enzyme, ADP-Glo luminescence, 60 min; stronger effect = lower value. max response, %. actives 1.2% (n = 330,000); active means max response of -50% or lower; inconclusive means between -30% and -50%; inactive means -30% or higher; further: value at the top dose of about 77 µM; on the % scale 0 is the no-effect control and ±100 the full control effect
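Reactions run in 0.038 M HEPES pH 7.4, 0.28 mM EGTA, 0.1% CHAPS and 5% DMSO, with PI5P4Kalpha, substrate, compound and 5 microM ATP final, one hour at room temperature. Readout is ADP-Glo luminescence.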
* = called active by the depositor; ? = inconclusive; . = no result shown. Unless noted, the call rests on the fitted dose curve; in most records, active means well fitted curve in the direction sought with a large enough effect; inconclusive means small, poorly fitted or top-dose-only effect, or another doubt; inactive means no such curve, though single readings can be large; an effect the other way counts as inactive or inconclusive.

SMILES	PLK1 PBD inh	VDR inhibitor	KAT2A inh	Rango complex inh	Rango dissoc inh	PI5P4Ka inh
CC(C(=O)Nc1ccc2c(c1)OCCO2)c1ccc([N+](=O)[O-])cc1 (stereo unspecified)	29.9µM*	-3.0%	0.6%	0.0%	7.0%	2.5
CCOC(=O)c1sc(N)nc1-c1ccccc1	26.7µM*	?	-5.1%	1.0%	3.0%	-3.4
Cc1ccc2c(c1)CCCN2C(=O)Nc1ccc2c(c1)OCO2	26.7µM*	?	-1.6%	-1.4%	-2.3%	-2.3
CCCCCCCCCCCCCCCC[n+]1cccc2ccccc21	?	-27.1%	5.9%	8.7%	2.3%	-59.1*
COc1ccc(CNc2cc(-c3cccnc3)ncn2)c(OC)c1	.	31.6µM*	?	.	.	.
COC(=O)c1c(-c2ccc(C)cc2)csc1NC(=O)c1c(-c2ccccc2)noc1C	.	.	1.4%	.	.	.
Cc1cccc(OCC(=O)N/N=C/C=C/c2ccco2)c1	-19.0%	?	?	-4.1%	?	-76.0*
CCOc1ccccc1NC(=O)Cn1c(=O)n(Cc2ccccc2)c(=O)c2c(C)c(C)sc21	.	-12.7%	-3.3%	.	.	.
Cc1cccc(-c2noc(CN(C(=O)c3ccc4c(c3)OCO4)C(C)C)n2)c1	26.7µM*	-7.7%	-0.2%	3.3%	16.9%	-11.7
O=C(NCc1ccccc1)C(c1ccc(C(F)(F)F)cc1)n1c(=O)c(-c2ccco2)nc2ccccc21 (stereo unspecified)	-20.7%	.	.	.	.	?
O=NN(Cc1cccnc1)C(=O)NC1CCCCC1	26.7µM*	.	.	.	.	-0.1
C=CCn1c(SCC(C)=O)nc2scc(-c3ccco3)c2c1=O	?	79.4µM*	?	-1.3%	-6.9%	-55.3*
CCOc1ccc(NC(=O)c2cnc3sc(N4CCOCC4)nn3c2=O)cc1	.	5.6%	-5.8%	.	.	.
Cc1ccc(S(=O)(=O)N2[C@@H](c3ccc(Cl)cc3)C(C(=O)O)=CC[C@H]2c2cccc(Cl)c2)cc1	23.8µM*	-16.8%	-6.0%	0.3%	-3.7%	1.8
O=S1(=O)[C@H]2C[C@@H]3C=C[C@@]2(CN1Cc1ccc(F)cc1)O3	23.8µM*	?	0.8%	0.3%	-3.5%	-3.2
Cc1ccc(SCc2nc(-c3ccncc3)no2)cc1	2.99µM*	-19.4%	-16.9%	3.1%	15.7%	?
CN(C)c1ccc2c3c(cccc13)C(=O)N(c1ccccc1)C2=O	.	.	1.0%	.	.	.
Cc1cc(SCC(=O)NN=C2CCN(C(C)C)CC2)c(C)cc1Br	-8.8%	-11.9%	-2.4%	-1.1%	-15.6%	16.6
COC1=C(Nc2ccc(O)cc2)C(=O)c2ccccc2C1=O	-11.4%	25.1µM*	1.6%	-4.5%	1.2%	-14.3
C=C(C(C)=O)C(O)/C=C/c1ccco1 (stereo unspecified)	.	6.0%	.	.	.	.
Nc1cc(=O)[nH]c(SCC(=O)Nc2cc([N+](=O)[O-])ccc2Cl)n1	21.2µM*	-15.2%	-0.4%	0.8%	-3.3%	-24.0
CCCCC1=CC2=C(c3ccco3)C(=O)C(C)(OC(=O)c3cccs3)C(=O)C2=CO1 (stereo unspecified)	.	-17.9%	.	.	.	.
